What follows are molecules tested against Protein-tyrosine kinase 2-beta (Homo sapiens) (UniProt Q14289). Settings: at 1 µM.
Chain of Protein-tyrosine kinase 2-beta (Homo sapiens) (Q14289 whole entry, looked up): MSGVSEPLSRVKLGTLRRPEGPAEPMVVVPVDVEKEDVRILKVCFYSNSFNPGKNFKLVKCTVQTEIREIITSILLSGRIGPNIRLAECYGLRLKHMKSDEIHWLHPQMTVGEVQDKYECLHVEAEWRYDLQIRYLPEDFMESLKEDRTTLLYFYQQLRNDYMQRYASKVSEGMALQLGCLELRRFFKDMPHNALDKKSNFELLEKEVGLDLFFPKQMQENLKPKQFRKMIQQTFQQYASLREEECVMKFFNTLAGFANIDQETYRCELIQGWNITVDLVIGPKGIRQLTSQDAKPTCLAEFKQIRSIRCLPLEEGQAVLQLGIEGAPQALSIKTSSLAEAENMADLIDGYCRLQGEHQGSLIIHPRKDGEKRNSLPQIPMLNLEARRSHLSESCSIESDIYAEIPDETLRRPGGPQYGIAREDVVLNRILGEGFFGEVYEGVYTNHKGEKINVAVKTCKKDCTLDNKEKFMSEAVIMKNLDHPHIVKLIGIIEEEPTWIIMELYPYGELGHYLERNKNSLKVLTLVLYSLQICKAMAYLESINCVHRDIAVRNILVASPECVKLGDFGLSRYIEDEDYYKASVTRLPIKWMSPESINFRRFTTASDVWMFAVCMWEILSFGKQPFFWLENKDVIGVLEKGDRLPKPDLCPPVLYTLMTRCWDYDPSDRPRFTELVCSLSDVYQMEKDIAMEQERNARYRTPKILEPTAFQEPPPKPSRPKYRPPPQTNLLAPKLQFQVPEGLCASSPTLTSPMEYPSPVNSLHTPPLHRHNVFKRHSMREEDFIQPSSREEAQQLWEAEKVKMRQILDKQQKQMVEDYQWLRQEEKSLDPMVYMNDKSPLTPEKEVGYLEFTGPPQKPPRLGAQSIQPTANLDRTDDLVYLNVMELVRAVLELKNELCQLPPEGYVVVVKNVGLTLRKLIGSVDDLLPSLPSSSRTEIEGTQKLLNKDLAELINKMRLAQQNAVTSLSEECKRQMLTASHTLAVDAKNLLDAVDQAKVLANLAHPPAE
CC(C)[C@H](CO)Nc1nc(Nc2cccc(Cl)c2)c2ncn(C(C)C)c2n1 gave a residual activity of 35%.
In the case of COC(=O)[C@@]1(O)C[C@H]2O[C@]1(C)n1c3ccccc3c3c4c(c5c6ccccc6n2c5c31)C(=O)NC4, the residual activity is reported as 3%.
O=C1c2ccccc2-c2nc3nnnn3nc21 gave a residual activity of 146%.
COc1cc2ncnc(Nc3ccc(OCc4ccccc4)cc3)c2cc1OC showed a residual activity of 111%.
O=c1[nH]c2ccccc2n1C1CCN(Cc2ccc(-c3nc4cc5[nH]cnc5cc4nc3-c3ccccc3)cc2)CC1 was tested, and the residual activity was 128%.
CCn1cnc2c(Nc3cccc(Cl)c3)nc(N[C@@H]3CCCC[C@@H]3N)nc21 was tested, and the residual activity was 49%.
CCc1nc(-c2ccc(OC)cc2)[nH]c1-c1ccncc1 was tested, and the residual activity was 115%.
C[S+]([O-])c1ccc(-c2nc(-c3ccc(F)cc3)c(-c3ccncc3)[nH]2)cc1 (stereo unspecified) showed a residual activity of 115%.
In the case of O=C1Nc2ccc3ncsc3c2/C1=C/c1c[nH]cn1, the residual activity is reported as 79%.
For COc1ccc2c(c[n+](C)c3c4cc5c(cc4ccc23)OCO5)c1OC, the residual activity was 133%.
With O=[N+]([O-])/C=C/c1ccc2c(c1)OCO2 the residual activity was 129%.

Reference: ChEMBL document CHEMBL2218924, “A broad activity screen in support of a chemogenomic map for kinase signalling research and drug discovery” (Biochem J, 2013)
